Drawing on article PMC7862700, “An all-to-all approach to the identification of sequence-specific readers for epigenetic DNA modifications on cytosine”, this text covers binding signal for 40 sequences.

The target of the assay is T1, FLI1 (Homo sapiens, UniProt Q01543 1-452).
T1 sequence: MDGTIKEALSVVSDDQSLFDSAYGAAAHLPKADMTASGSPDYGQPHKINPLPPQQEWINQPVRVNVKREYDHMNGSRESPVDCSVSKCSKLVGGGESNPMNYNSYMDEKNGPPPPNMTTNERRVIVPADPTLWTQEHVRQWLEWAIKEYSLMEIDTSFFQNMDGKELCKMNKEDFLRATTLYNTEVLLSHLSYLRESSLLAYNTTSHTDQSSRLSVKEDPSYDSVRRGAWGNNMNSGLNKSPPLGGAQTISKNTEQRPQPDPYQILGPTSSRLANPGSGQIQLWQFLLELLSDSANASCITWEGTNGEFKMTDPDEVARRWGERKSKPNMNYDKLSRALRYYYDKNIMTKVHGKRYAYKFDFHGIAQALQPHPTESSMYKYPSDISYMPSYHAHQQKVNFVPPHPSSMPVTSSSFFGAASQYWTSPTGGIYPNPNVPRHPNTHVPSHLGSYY
As to the kind of experiment: DAPPL (digital affinity profiling via proximity ligation, sequencing); 10 mM Tris-HCl pH 7.5, 50 mM NaCl, 1 mM DTT, 4% glycerol, room temperature, 30 min; GST-TFs on glutathione beads, 16-mer random dsDNA library, 0.1% formaldehyde crosslink after washing; high values mean tight binding. The conditions noted are these: protein: recombinant; tags: N-terminal GST; dsDNA, one strand shown. Put shortly: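 Binding signal is given per hexamer as its read frequency for a factor divided by its frequency in the tag-only sample. GST-fused human transcription factors were expressed in yeast, captured on glutathione beads, barcoded with DNA and pooled with that sample, then incubated with 200 nmole of a 16-mer random double-stranded DNA library in Tris/NaCl/DTT/glycerol buffer for 30 min at room temperature. The pools were then washed, crosslinked, proximity-ligated, amplified by PCR and sequenced on an Illumina NextSeq500.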
Turning to TGCTTT, the binding signal was 1.13 fold enrichment (6-mer frequency, TF over GST control).

With CTAGAT, the binding signal is 1.13 fold enrichment (6-mer frequency, TF over GST control). The value for CTCTAC was 1.51 fold enrichment (6-mer frequency, TF over GST control). With CTTGCT, the binding signal is 1.51 fold enrichment (6-mer frequency, TF over GST control). Consider TCGATT, for which the binding signal is 1.12 fold enrichment (6-mer frequency, TF over GST control). The result for GAAAAT reads 1.16 fold enrichment (6-mer frequency, TF over GST control); that for TCCTTG, 1.25 fold enrichment (6-mer frequency, TF over GST control); that for CCTAGC, 1.18 fold enrichment (6-mer frequency, TF over GST control).

On to AGCTTC, for which the binding signal is 1.64 fold enrichment (6-mer frequency, TF over GST control). The result for CGTACT reads 1.2 fold enrichment (6-mer frequency, TF over GST control); that for TCTGGC, 1.36 fold enrichment (6-mer frequency, TF over GST control).

Regarding TCAAAC, the binding signal is 1.17 fold enrichment (6-mer frequency, TF over GST control). Turning to TTTCGA, the binding signal is 1.36 fold enrichment (6-mer frequency, TF over GST control). The result for GTATCT reads 1.23 fold enrichment (6-mer frequency, TF over GST control). The value for TTTCAT was 1.11 fold enrichment (6-mer frequency, TF over GST control); that for TATGTA was 1.32 fold enrichment (6-mer frequency, TF over GST control); that for CGCCCT was 1.44 fold enrichment (6-mer frequency, TF over GST control). The value for TTTGAT was 1.37 fold enrichment (6-mer frequency, TF over GST control); that for TATGGC was 1.19 fold enrichment (6-mer frequency, TF over GST control); that for TATCAT was 1.25 fold enrichment (6-mer frequency, TF over GST control). In the case of CTTCAC, the binding signal is 1.47 fold enrichment (6-mer frequency, TF over GST control). The value for CTACCT was 1.37 fold enrichment (6-mer frequency, TF over GST control); that for ATGAAC was 1.31 fold enrichment (6-mer frequency, TF over GST control). The result for GATGAT reads 1.34 fold enrichment (6-mer frequency, TF over GST control); that for ATAGTA, 1.12 fold enrichment (6-mer frequency, TF over GST control).

Take TCATCT: the binding signal is 1.23 fold enrichment (6-mer frequency, TF over GST control). On to ATACAG, for which the binding signal is 1.16 fold enrichment (6-mer frequency, TF over GST control). The value for AAAATA was 1.17 fold enrichment (6-mer frequency, TF over GST control); that for AACTAA was 1.39 fold enrichment (6-mer frequency, TF over GST control). Turning to GCGCTT, the binding signal is 1.31 fold enrichment (6-mer frequency, TF over GST control). The value for GCCTTA was 1.15 fold enrichment (6-mer frequency, TF over GST control); that for AAATGA was 1.23 fold enrichment (6-mer frequency, TF over GST control); that for TACGCT was 1.3 fold enrichment (6-mer frequency, TF over GST control). Turning to TCCGCT, the binding signal was 2.39 fold enrichment (6-mer frequency, TF over GST control).

As for CCTCCA, the binding signal is 1.37 fold enrichment (6-mer frequency, TF over GST control). The result for TCCTAG reads 1.23 fold enrichment (6-mer frequency, TF over GST control); that for TCTTTA, 1.22 fold enrichment (6-mer frequency, TF over GST control).

ATGTTT: the binding signal was 1.48 fold enrichment (6-mer frequency, TF over GST control). The value for GAACTA was 1.39 fold enrichment (6-mer frequency, TF over GST control). The result for CTCAAC reads 1.25 fold enrichment (6-mer frequency, TF over GST control).
